# According to PubChem BioAssay (Tox21):
# Results filed as inconclusive are left out. Active and inactive are the calls of the source. Calls follow the shape of the dose curve; as a rule, active = well fitted inhibition curve with a large enough effect in the repeat runs; inconclusive = weak or mixed curves; inactive = flat fitted curve, though single readings scatter.
# Target: Voltage-gated inwardly rectifying potassium channel KCNH2 (Homo sapiens) (UniProt Q12809)
# Assay: Human Ether-a-go-go-Related Gene (hERG) channel small molecule antagonists: fluorescence cell-based qHTS assay (AID 1671200); also: nearly all actives have a fitted effect of over 50% in size
# Conditions: hERG-U2OS cells, FluxOR thallium flux fluorescence; series mostly up to 76.8 µM; activity change, negative = inhibition: at the top concentration
# Description: National Center for Advancing Translational Sciences [NCATS]
# U.S. Environmental Protection Agency [EPA]
# National Institutes of Environmental Health Sciences [NIEHS]
# National Toxicology Program [NTP]
# U.S. Food and Drug Administration [FDA]
# Mutations in the hERG channel cause Long QT (LQT) syndrome. LQT syndrome is a cardiac disorder which can cause ventricle arrhythmia and sudden death. Additionally, compounds which block the hERG channel can cause acquired LQT syndrome. Several FDA approved drugs have been removed from the market due to their hERG blocking activity. A cell-based hERG channel inhibition assay can be used to screen chemical compounds that inhibit hERG channel. This assay measures hERG channel activity using thallium ions as surrogate ions to measure potassium into the cells.
# Tox21 Assay Protocol Summary:
# hERG-U2OS cells were resuspended in culture medium and dispensed into 1536-well, black wall/clear-bottom plates at 1000cells/well/3uL using a Multidrop Combi dispenser (Thermo Fisher, Waltham, MA). After plates were incubated at 37 C overnight, 3 uL of Loading Buffer provided by FluxOR II Potassium Ion Channel Assay kit (Thermo, Carlsbad, CA) was added to each well. The assay plates were then incubated at room temperature in the dark for 1h. […] After the assay plates were incubated at room temperature for 10 min, 1 uL of Stimulus Buffer provided by FluxOR II Potassium Ion Channel Assay kit was added into each well and fluorescence intensity (480nm excitation/540nm emission) was continuously measured for 2 min at 1 second intervals using a Functional Drug Screening System (FDSS) 7000EX kinetic plate reader (Hamamatsu, Japan).
# % is scaled to controls: 0 for no effect and ±100 for the full control effect; potency is read from the fitted curve at half-maximal effect.
# Sequence of Voltage-gated inwardly rectifying potassium channel KCNH2 (Homo sapiens) (Q12809 whole entry, looked up): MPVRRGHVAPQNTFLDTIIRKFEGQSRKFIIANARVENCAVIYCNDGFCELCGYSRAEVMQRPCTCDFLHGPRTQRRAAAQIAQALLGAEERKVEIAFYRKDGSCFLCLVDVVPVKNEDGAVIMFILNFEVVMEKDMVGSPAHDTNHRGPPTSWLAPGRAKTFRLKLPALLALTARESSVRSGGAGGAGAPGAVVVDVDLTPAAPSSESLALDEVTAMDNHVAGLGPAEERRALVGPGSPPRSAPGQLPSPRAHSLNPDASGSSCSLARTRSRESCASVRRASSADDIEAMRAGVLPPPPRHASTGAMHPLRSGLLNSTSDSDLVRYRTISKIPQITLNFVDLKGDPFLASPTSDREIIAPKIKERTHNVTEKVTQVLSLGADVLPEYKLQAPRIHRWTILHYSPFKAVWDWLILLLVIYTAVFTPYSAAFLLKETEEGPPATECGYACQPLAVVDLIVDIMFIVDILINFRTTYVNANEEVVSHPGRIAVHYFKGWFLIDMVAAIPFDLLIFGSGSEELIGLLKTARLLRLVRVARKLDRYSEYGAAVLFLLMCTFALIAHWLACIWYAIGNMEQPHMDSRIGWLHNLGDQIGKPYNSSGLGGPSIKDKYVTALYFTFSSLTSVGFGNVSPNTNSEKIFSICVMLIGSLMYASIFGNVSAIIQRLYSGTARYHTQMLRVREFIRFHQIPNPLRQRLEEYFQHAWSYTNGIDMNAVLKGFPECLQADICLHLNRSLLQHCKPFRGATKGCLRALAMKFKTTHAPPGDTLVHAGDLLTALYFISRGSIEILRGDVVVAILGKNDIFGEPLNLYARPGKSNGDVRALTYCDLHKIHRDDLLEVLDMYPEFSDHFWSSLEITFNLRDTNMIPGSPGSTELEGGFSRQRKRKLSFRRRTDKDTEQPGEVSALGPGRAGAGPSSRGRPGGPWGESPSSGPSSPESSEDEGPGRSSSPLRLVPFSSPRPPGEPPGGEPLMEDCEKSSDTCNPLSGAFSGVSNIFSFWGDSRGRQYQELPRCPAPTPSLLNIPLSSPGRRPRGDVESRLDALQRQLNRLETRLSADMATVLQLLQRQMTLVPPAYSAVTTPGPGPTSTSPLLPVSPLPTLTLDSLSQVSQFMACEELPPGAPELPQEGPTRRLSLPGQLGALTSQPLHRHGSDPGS
Structure (SMILES),"activity change, negative = inhibition",Potency
CCC(C)NC(N)=O (stereo not given),3.44% (inactive),
CCCCCCCCC(=O)Cl,0.516% (inactive),
COc1cc(N)ccc1C,2.47% (inactive),
CCCCCCOc1ccccc1C(N)=O,-9.95% [at 35.3 µM] (inactive),
O=C(O)c1cc(Br)c(O)c(Br)c1,-0.752% (inactive),
CCCC(=O)C(C)=O,12.2% (inactive),
CCCCCCCCCCl,-1.47% (inactive),
C[C@H](N)[C@H](O)c1cccc(O)c1,3.1% [at 35.3 µM] (inactive),
CNC(=O)[C@H]1O[C@@H](n2cnc3c(NCc4cc(Cl)ccc4OCc4cc(C)no4)ncnc32)[C@H](O)[C@@H]1N,-0.353% (inactive),
CCOCCOCCOCC,-5.04% (inactive),
CC(C)(C)OC(=O)c1ccc(O)cc1,0.349% (inactive),
CCOC(=O)c1ccc(OC(=O)CCCCCN=C(N)N)cc1,7.23% [at 35.3 µM] (inactive),
C=C(C)C(=O)OCC(C)(C)COC(=O)C(=C)C,-4.27% (inactive),
O=C(O)c1ccc(Cl)cc1Cl,-1.53% (inactive),
C=C1CC/C=C(\C)CC[C@@H]2[C@@H]1CC2(C)C,0.837% (inactive),
CC1=CCC(C(C)C)=CC1,-3.45% (inactive),
COC(=O)CCCCCCCC(=O)OC,-4.69% (inactive),
CCCCN,0.264% [at 35.3 µM] (inactive),
CN=C(NC#N)Nc1ccc(C2=NNC(=O)CC2C)cc1 (stereo not given),-0.999% [at 35.3 µM] (inactive),
CC(=O)/C=C/C1C(C)=CCC(C)C1(C)C (stereo not given),1.39% (inactive),

Structure (SMILES),"activity change, negative = inhibition",Potency
C#CC(C)N(C)C(=O)Nc1ccc(Cl)cc1 (stereo not given),6.09% (inactive),
CC(C)NCC(O)COc1cccc2[nH]ccc12 (stereo not given),-6.02% [at 35.3 µM] (inactive),
Cc1cccc2nccnc12,7.15% (inactive),
CCCCCCCCC1CCC(=O)O1 (stereo not given),-0.226% (inactive),
CCCN1C[C@H](CSC)C[C@@H]2c3cccc4[nH]cc(c34)C[C@H]21,,7.56 µM (active)
O=P(O)(O)OP(=O)(O)O,3.89% (inactive),
CO[C@@H]1[C@@H](OC(N)=O)[C@@H](O)[C@H](Oc2ccc3c(O)c(NC(=O)c4ccc(O)c(CC=C(C)C)c4)c(=O)oc3c2C)OC1(C)C,-0.0643% [at 35.3 µM] (inactive),
O=C1CC(c2ccc(Cl)cc2)CC(=O)N1,5.24% [at 35.3 µM] (inactive),
FC(F)(F)c1ccccc1-n1ccnc1,0.523% [at 35.3 µM] (inactive),
CC(C)C(=O)OCCc1ccccc1,0.499% (inactive),
CC1(CO)CN(c2ccccc2)NC1=O (stereo not given),10.3% (inactive),
CCCC/C=C/C=C\C=O,-5.57% (inactive),
N[C@@H](CCC(=O)Nc1ccc([N+](=O)[O-])cc1)C(=O)O,0.744% (inactive),
CCCC/C=C\CCCCCCCCCC=O,-10.3% (inactive),
Nc1ccc(S(=O)(=O)Nc2ccc(Cl)nn2)cc1,1.69% [at 35.3 µM] (inactive),
O=C1c2ccccc2C(=O)N1CCl,0.353% (inactive),
O=C(Nc1ccc(Cl)c(Cl)c1)C1CC1,0.697% [at 35.3 µM] (inactive),
NS(=O)(=O)c1cc2c(cc1Cl)CN(C1CCCCC1)C2=O,3.39% [at 35.3 µM] (inactive),
c1ccc2nccnc2c1,4.93% (inactive),
CC(C)CCCCOC(=O)c1ccccc1C(=O)OCCCCC(C)C,-4.85% (inactive),
